Bioassay records from PubChem.
TRPM1 prom inh – reduces MITF-dependent TRPM1 promoter luciferase signal; SK-MEL-5 TRPM1 promoter luciferase, 24 h; hit rate 0.83% among 330,000; inhibition, % at 12.5 µM;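 active means mean inhibition across replicates of 60% or more, whatever share of single replicates reaches that level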
KKLEB cytotox – CF airway cell cytotoxicity counter-screen; KKLEB CF airway cells viability, ATPlite luminescence, overnight; active compounds read low; cells stimulated with P. aeruginosa culture filtrate; activity change (cytotoxicity), % at 5 µM; hit rate 0.36% among 360,000; AID 602141;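 active means corrected activity change at or below -50% at 5 µM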
Shn3 inh set2 – Schnurri-3 reporter inhibition in Clone20 osteoblasts; AID 588674; hit rate 0.52% among 360,000; inhibition, % at 12.5 µM; Clone20 osteoblast Shn3 3'UTR firefly luciferase, 24 h;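 active means mean inhibition of at least 75% with every replicate also reaching 75%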;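 further: 0% = median of neutral control wells and 100% = pilot-screen positive control compound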
Peg3 prom inh – Peg3 promoter activity inhibition; HeLa PEG-Prom luciferase reporter, luminescence, overnight; inhibition, % at 20 µM; hit rate 1.7% among 360,000; AID 588405;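 active means inhibition of at least 50% at 20 µM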
CF NFkB inh – inhibitors of cystic fibrosis induced NF-kB | KKLEB NF-kB-GFP reporter, PAF-induced, GFP fluorescence overnight | inhibition, % at 5 µM | hit rate 0.86% among 360,000 | AID 588850;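 active means at least 50% inhibition at 5 µM, scaled per plate between neutral and stimulator controls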;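 further: PAF is a Pseudomonas aeruginosa culture filtrate used as stimulus; plate controls were PAF-stimulated DMSO wells for no effect and unstimulated DMSO wells for full effect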
HIF-2a inh – HIF-2a inhibition. 786-0 RCC cells HIF-2a reporter, luciferase luminescence, overnight. inhibition, % at 18.8 µM. hit rate 0.72% among 360,000;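 active means inhibition of the luminescence signal of 40% or more relative to plate controls, in a single-dose primary screen at 18.75 µM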
An asterisk follows results filed as active. Only some compounds are listed: those with a hit (about 2.7% of all), similar ones and a draw of the others.

COc1cc(-c2cc(C(=O)Nc3ccccc3N3CCOCC3)c3ccccc3n2)cc(OC)c1OC was read as TRPM1 prom inh 0, KKLEB cytotox 0, Shn3 inh set2 45, Peg3 prom inh 40, CF NFkB inh 2 and HIF-2a inh -7.
Screening COc1ccc(OC)c(C(=O)/C=C/c2cccnc2)c1 returned TRPM1 prom inh 2, KKLEB cytotox -14, Shn3 inh set2 -19, Peg3 prom inh 75*, CF NFkB inh 23 and HIF-2a inh 39.
For O=C(/C=C/c1ccc(S(=O)(=O)N2CCOCC2)cc1)N1CCN(c2ccccc2)CC1 the results were TRPM1 prom inh 7, KKLEB cytotox 0, Shn3 inh set2 47, Peg3 prom inh 66*, CF NFkB inh 11 and HIF-2a inh 14.
`COc1ccc(-c2[nH]ncc2-c2ccc(Cl)cc2)c(O)c1` gave TRPM1 prom inh 7, KKLEB cytotox -10, Shn3 inh set2 11, Peg3 prom inh 42, CF NFkB inh 21 and HIF-2a inh -9.
Screening CCC(C)NC(=S)N(Cc1cc2cc(C)ccc2n2nnnc12)CC(C)(C)NC(C)C (configuration not stated) returned TRPM1 prom inh -1, KKLEB cytotox 0, Shn3 inh set2 -7, Peg3 prom inh -21, CF NFkB inh -18 and HIF-2a inh -2.
For CCOC(=O)/C=C/C(=O)Nc1ccc(S(=O)(=O)Nc2nccs2)cc1 the results were TRPM1 prom inh 3, KKLEB cytotox 1, Shn3 inh set2 -12, Peg3 prom inh -1, CF NFkB inh 11 and HIF-2a inh -5.
`Nc1ccc2oc(-c3cccc4ccccc34)nc2c1` gave TRPM1 prom inh 47, KKLEB cytotox 0, Shn3 inh set2 30, Peg3 prom inh -26, CF NFkB inh -28 and HIF-2a inh 87*.
`COc1ccc(C)cc1Nc1nc(N)c2cc(OC)c(OC)cc2n1` gave TRPM1 prom inh 74*, KKLEB cytotox -6, Shn3 inh set2 0, Peg3 prom inh 84*, CF NFkB inh -19 and HIF-2a inh 8.
Screening CCC1CCCCN1CCCNC(=O)c1ccc(/C=C2/Sc3ccccc3NC2=O)cc1 (configuration not stated) returned TRPM1 prom inh 28, KKLEB cytotox -3, Shn3 inh set2 22, Peg3 prom inh 99*, CF NFkB inh 6 and HIF-2a inh -33.
CCN(CC)C(=O)c1sc(NC(=O)Cc2cccs2)c(C#N)c1C was read as TRPM1 prom inh -6, KKLEB cytotox -17, Shn3 inh set2 -24, Peg3 prom inh 11, CF NFkB inh 7 and HIF-2a inh -2.
For COC(=O)CCNC(=O)Cc1ccc(S(=O)(=O)N2CCCCC2)s1 the results were TRPM1 prom inh 4, KKLEB cytotox -6, Shn3 inh set2 -12, Peg3 prom inh -1, CF NFkB inh 9 and HIF-2a inh 10.
Screening O=C1C(=O)c2c(ccc3ccccc23)-c2ccccc21 returned TRPM1 prom inh 98*, KKLEB cytotox -84*, Shn3 inh set2 96*, Peg3 prom inh 102*, CF NFkB inh 74* and HIF-2a inh -106.
`O=C1NCCN(Cc2ccoc2)C1CC(=O)N(CCO)Cc1ccccc1` (configuration not stated) gave TRPM1 prom inh 1, KKLEB cytotox -8, Shn3 inh set2 1, Peg3 prom inh 9, CF NFkB inh 12 and HIF-2a inh 3.
For CS(=O)(=O)c1ccc(C(=O)OCC(=O)N2CCOCC2)cc1[N+](=O)[O-] the results were KKLEB cytotox -7, Shn3 inh set2 95*, Peg3 prom inh 0, CF NFkB inh 43 and HIF-2a inh 6.
Screening Cc1cccc(C)c1NC(=O)CCCSc1nc2ccccc2s1 returned TRPM1 prom inh 5, KKLEB cytotox 5, Shn3 inh set2 1, Peg3 prom inh -40, CF NFkB inh 8 and HIF-2a inh -54.
